# Compound activity deposited in PubChem by National Center for Advancing Translational Sciences (NCATS).
# Most compounds without a hit are left out; they make up all but 22% or so of the library.
# Pf growth 96h = Primary qHTS for delayed death inhibitors of the malarial parasite plastid, 96 hour incubation; P. falciparum luciferase reporter growth, 96 h; hit rate 6.9% among 320,000; Potency, µM (highest dose often 28.7 µM), for inactives: at the highest dose activity change, negative = inhibition, most hits filed as inhibitors; further: potency means the concentration at half of the fitted maximal effect; on the % scale 0 is the no-effect control and ±100 the full control effect
#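 Two parasite generations (96 h, 37 C, 5% CO2) of compound exposure in infected erythrocytes (0.05% parasitemia, 2% hematocrit). Luciferase-reporter P. falciparum; decreased luminescence indicates inhibited growth, aimed at apicoplast-acting delayed death.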
# Pf growth 48h = Primary qHTS for delayed death inhibitors of the malarial parasite plastid, 48 hour incubation | P. falciparum luciferase growth in erythrocytes, 48 h | Potency, µM (top dose mostly 28.7 µM), without a hit: at the highest dose activity change, negative = inhibition, usual class: inhibitors | hit rate 5.9% among 310,000; further: potency means the concentration at half of the fitted maximal effect; on the % scale 0 is the no-effect control and ±100 the full control effect
#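 Luminescence readout; reporter = integrated firefly luciferase in P. falciparum. RBC culture at 2% hematocrit, 0.1% parasitemia final, 37 C/5% CO2; decreased signal taken as growth inhibition.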
# LmPK inhibitor = qHTS Assay for Inhibitors of Leishmania Mexicana Pyruvate Kinase (LmPK); purified LmPK, Kinase-Glo ATP luminescence, 1 h; Potency, µM (highest dose often 57.5 µM), without a hit: at the top dose activity change, negative = inhibition, actives largely listed as inhibitors; Q27686; AID 1721, 2009; hit rate 0.37% among 290,000; further: potency means the concentration at half of the fitted maximal effect; on the % scale 0 is the no-effect control and ±100 the full control effect
# Target sequence (Q27686 whole entry, looked up): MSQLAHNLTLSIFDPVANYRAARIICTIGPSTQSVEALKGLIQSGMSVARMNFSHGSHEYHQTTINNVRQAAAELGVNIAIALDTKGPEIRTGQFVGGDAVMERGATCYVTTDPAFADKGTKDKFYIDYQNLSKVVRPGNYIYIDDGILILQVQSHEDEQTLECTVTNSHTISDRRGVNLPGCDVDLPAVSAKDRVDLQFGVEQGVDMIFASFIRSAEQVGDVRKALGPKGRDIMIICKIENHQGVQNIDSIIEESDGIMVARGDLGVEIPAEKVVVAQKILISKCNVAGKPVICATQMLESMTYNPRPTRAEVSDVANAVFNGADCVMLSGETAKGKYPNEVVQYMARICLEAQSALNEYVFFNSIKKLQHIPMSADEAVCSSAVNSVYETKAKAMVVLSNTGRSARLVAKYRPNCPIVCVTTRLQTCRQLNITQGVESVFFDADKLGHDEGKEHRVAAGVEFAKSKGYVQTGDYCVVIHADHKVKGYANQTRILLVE
#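 Purified LmPK (0.1 nM) converted ADP (0.1 mM) to ATP with PEP (0.5 mM) in imidazole buffer pH 7.2 with KCl and MgCl2, 1 h at room temperature. ATP was read by Kinase-Glo luminescence; data normalized to uninhibited and no-enzyme controls.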
# Shiga toxin inh = A qHTS for Small Molecule Inhibitors of Shiga Toxin; hit rate 9.2% among 290,000; AID 2315, 2010; inhibition, % at 38.7 µM; Vero cells, Shiga toxin protein synthesis inhibition reporter; in the data active means inhibition mostly above about 28%, no sharp cut-off; inactive means mostly below about 43%; further: 0% is about no effect
# CHX counter = Cycloheximide Counterscreen for Small Molecule Inhibitors of Shiga Toxin; max response, %; hit rate 12% among 300,000; cell reporter, cycloheximide protein synthesis inhibition counterscreen; AID 2314, 2010; in the data active means max response mostly above about 13%, no sharp cut-off; inactive means mostly below about 14%; further: read at 38.3 µM for the half of the compounds with a filed dose; 0% is about no effect
# Active calls of the source: *; ? = inconclusive; / = not tested or not shown; ! = a repeat was not active; [ ] = remark or other dose. Unless noted, the call rests on the fitted dose curve; in most records, active means well fitted inhibition curve with a large enough effect; inconclusive means small, poorly fitted or top-dose-only effect, or another doubt; inactive means no such curve, though single readings can be large or run the other way.
SMILES,Pf growth 96h,Pf growth 48h,LmPK inhibitor,Shiga toxin inh,CHX counter
COC(=O)/C(C#N)=C/c1ccc(N2CCOCC2)c([N+](=O)[O-])c1,2.6%,?,7.5%,-10.2,1.6
CN(C)CCN(C(=O)CCS(=O)(=O)c1ccccc1)c1nc2c(F)cccc2s1,2.62µM*,25.1%,4.2%,3.1,-1.8
CS(=O)(=O)c1ncc(Cl)c(C(=O)Nc2ccc(OC(F)F)cc2)n1,?,0.8%,0.5%,-5.7,-7.6
CC(C)OCCCn1c(=O)c2ccccc2n2c(CCC(=O)O)nnc12,1.65µM*,/,0.0%,-3.5,1.3
CC[C@@]1(O)C(=O)OCc2c1cc1n(c2=O)Cc2cc3c([N+](=O)[O-])cccc3nc2-1,?,8.49µM*,/,/,/
Cc1cccc(C)c1NC(=O)c1nc(S(=O)(=O)Cc2ccccc2)ncc1Cl,?,24.9%,1.7%,40.3*,15.9*
CCCSC1=NN2CCCC(=O)N=C2S1,71.0%,212.1%,-6.3%,93.1*,26.9*
COc1ccc(-c2n[nH]c(C(F)(F)F)c2-c2cc3ccccc3o2)c(O)c1,16.5%,2.08µM*,-0.1%,-11.2,-2.5
CC(NCC1(N2CCOCC2)CCCCC1)C(=O)Nc1ccc(Cl)cc1Cl (stereo not given),9.28µM*,?,13.2%,-4.0,14.4
O=C(COC(=O)C1(c2ccc(F)cc2)CCCC1)NCc1ccco1,22.0%,9.1%,3.3%,6.3,12.3
O=C(OCN1C(=O)C(=O)c2ccccc21)c1ccc(Cl)cc1,-8.8%,3.9%,6.7%,-8.2,0.2
O=[N+]([O-])c1ccc(O)c(C=Nc2cccc3ncccc23)c1,-32.9%,?,11.3%,5.3,-1.5
C[C@H]1[C@H](NC(=O)/C(=N/OC(C)(C)C(=O)O)c2csc(N)n2)C(=O)N1S(=O)(=O)O (stereo in doubt),-6.9%[12.8 µM],-11.3%[12.8 µM],/,/,/
Cc1ccc(C)c(N(C)S(=O)(=O)c2ccc3c(c2)oc(=O)n3C)c1,0.4%,?,-3.2%,-3.0,-4.5
Cc1[nH]nc(SCC(=O)N(C)c2ccccc2)c1[N+](=O)[O-],-11.4%,-12.9%,1.1%,43.7,8.2
CCCCN1C2CCCC1CC(NC(=O)c1cccc(OC)c1)C2 (stereo not given),?,?,1.8%,/,-3.6
CC(C)CN1CCC(=O)N(C(CSc2ccc(Br)cc2)Cc2ccccc2)CC1 (stereo not given),/,/,/,7.1,15.8
Cn1cccc1C(=O)C(=O)Nc1ccccc1C(F)(F)F,0.0%,218.6%,8.1%,64.9*,39.9*
COc1cccc(-c2nn3c(-c4ccco4)nnc3s2)c1,8.28µM*,10.1%,6.3%,36.5,4.4
Cc1ccccc1/C=N/NC(=O)c1cccnc1,-27.4%,33.2%,-0.7%,22.8,9.1*
COc1cccc(N2CC(C(=O)Nc3c(C(N)=O)oc4ccccc34)CC2=O)c1 (stereo not given),-5.5%,?,/,/,/
COc1ccccc1OCc1ccc(C(=O)N2CCCCC2)o1,?,6.7%,-1.1%,26.0,12.8*
Cc1ccnc2nc(C(=O)OCC(=O)Nc3ccc([N+](=O)[O-])cc3Br)nn12,-13.1%,?,/,/,/
CCOC(=O)c1sc(NC(=O)c2ccc3ncsc3c2)nc1C,17.9%,-11.1%,2.2%,72.5*,25.1*
O=C(NC(=S)NCCN1CCOCC1)c1ccccc1,?,10.3%,6.3%,43.3,12.1
SMILES,Pf growth 96h,Pf growth 48h,LmPK inhibitor,Shiga toxin inh,CHX counter
Cc1cccc(C(=O)Nc2cc(S(=O)(=O)N3CCOCC3)ccc2N2CCCCC2)c1,?,7.38µM*,/,/,/
COc1ccc2nc(-c3ccccc3)cc(OC)c2c1,108.9%,39.8%,6.7%,65.1*,58.2*
CCN=c1scc(C)n1/N=C/c1ccc(O)c(O)c1O,7.38µM*,?,-7.4%,48.5,25.4*
COc1ccc(/C=C/C(=O)C23CC4CC(CC(C4)C2)C3)cc1CN1CCOCC1,20.9%,13.1µM*,5.1%,-11.1,-1.5
CSc1ncc(S(=O)(=O)c2ccccc2)c(=O)[nH]1,26.3%,-2.6%,1.0%,10.8,2.8
Cc1cc(C)n(C(C)CNC(=O)c2ccc3c(c2)OCO3)n1 (stereo not given),-20.1%,17.8%,-4.8%,11.2,4.1
CCOC(=O)C(C)Sc1nc2c(c(=O)[nH]c(=O)n2C)n1Cc1ccc(Cl)cc1 (stereo not given),?,?,1.3%,-9.2,-1.8
COc1cccc(N2C(=NC(=O)C3CCCO3)SC3CS(=O)(=O)CC32)c1 (stereo not given),?,-56.1%,7.8%,-7.3,-1.6
CNc1ccc2oc(C[C@H]3O[C@@]4(CC[C@H]3C)O[C@H]([C@H](C)C(=O)c3ccc[nH]3)[C@H](C)C[C@H]4C)nc2c1C(=O)O,0.415µM*,0.928µM*,5.6%,-2.7,-4.6
COc1ccccc1Nc1nnc(SCC(=O)NC(=O)Nc2ccc3c(c2)OCCO3)s1,-12.8%,-0.9%,0.6%,29.0,14.1
CON(C)C(=O)Nc1ccc(Cl)cc1,/,24.8%,-8.7%,25.6,11.5*
O=C(c1ccc(Cl)c([N+](=O)[O-])c1)N(Cc1ccco1)C1CCS(=O)(=O)C1 (stereo not given),-3.3%,-4.5%,0.6%,2.8,-2.9
C[n+]1ccccc1/C=C/c1c(F)cccc1F,?,13.1µM*,7.8%,-4.5,1.2
Cc1ccc2nc3n(c(=O)c2c1)-c1ccccc1C(=O)NC3Cc1ccccc1 (stereo not given),6.2%,26.9%,/,/,/
O=C(CCC1CCCC1)Nc1ccc(Br)cn1,10.2%,138.6%,-2.5%,89.2*,17.8*
CCc1ccc(C2NC(=S)NC3=C2C(=O)CCC3)cc1 (stereo not given),?,?,2.4%,-19.5,2.5
CN1CCc2cccc3c2[C@H]1Cc1ccc(O)c(O)c1-3,2.33µM*!,2.94µM*,4.7%,-13.7,-3.5
O=C(NC(=S)N1CCN(c2ccc(C(F)(F)F)cc2[N+](=O)[O-])CC1)c1cccs1,4.15µM*,-5.5%,1.5%,-7.5,-3.0
O=C(c1cc(-c2ccncc2)nc2ccc(Br)cc12)N1CCN(Cc2ccc3c(c2)OCO3)CC1,4.6%,10.4µM*,-2.1%,-1.9,-1.5
COc1ccc2c(/C=N/Nc3ccc(C(=O)O)cc3)c[nH]c2c1,43.5%,75.3%,3.4%,132.6*,46.7*
Fc1ccc(CSc2nnc3ccccn23)c(Cl)c1,39.1%,54.8%,-0.2%,95.9*,44.5*
CCn1c(SCc2c(F)cccc2Cl)nnc1-c1ccco1,/,-18.3%,4.3%,34.0*,12.4*
O=[N+]([O-])c1ccc(N/N=C/c2ccccc2O)cc1,35.7%,?,-2.2%,89.1*,65.0*
Cc1ccc(C(=O)N/C(=C\c2cn(C)c3ccccc23)C(=O)NCCCN2CCOCC2)cc1,-8.8%,?,9.1%,10.6,-1.2
O=C(CCCc1c[nH]c2ccccc12)Nc1ncccc1O,?,0.4%,-4.1%,20.2,-2.6
CCS(=O)(=O)N1CCC(C(=O)Nc2ccccc2OC)CC1,94.8%,30.0%,-3.9%,13.9,-1.9
Cc1ccc(C(=O)O/N=C/c2ccc3c(c2)OCO3)cc1,-0.8%,36.1%,-8.5%,42.0,12.4
CCOC(=O)c1cnc2c(-c3ccccc3)cnn2c1N,13.6%,100.9%,-0.3%,90.2*,30.1*
